# Measurements reported in the OligoGym collection.
# Columns and labels:
# Assay in all cases: pooled miR-30 sensor sort-seq; sequence = guide strand
# Settings in all cases: shRNA
# PHF19 = target: PHF19
# PHF20 = target: PHF20
# PHF23 = target: PHF23
# PHF15 = target: PHF15
# PION = target: PION
# PML = target: PML
# POLR3B = target: POLR3B
# PPIP5K1 = target: PPIP5K1
# PQLC1 = target: PQLC1
# PRKAR1B = target: PRKAR1B
# PRPS1 = target: PRPS1
# PRPS2 = target: PRPS2
# PRODH2 = target: PRODH2
# PROM2 = target: PROM2
# Note: reference of the scale not given here.
sequence,measurement,setting,value
TTCTTGATCTCCTTGCCGCAGA,sensor-assay potency score (higher = more potent),PHF19,-0.66
TTTTCTTCTATAAACTCGCCTT,sensor-assay potency score (higher = more potent),PHF19,-0.149
TAAACTTCTCTCGTTTATCAGG,sensor-assay potency score (higher = more potent),PHF20,-1.02
TTTGAAGTTGTTCTTGACCTTC,sensor-assay potency score (higher = more potent),PHF19,-0.341
TTCAGAGTCTGTATCACTGGGG,sensor-assay potency score (higher = more potent),PHF23,0.423
TTGCCATCTCTTCTTCTTCTTC,sensor-assay potency score (higher = more potent),PHF23,-0.747
TTGACAGTCTGAACTACTCCAT,sensor-assay potency score (higher = more potent),PHF20,-0.0489
TTGTGTGAGGACCCACACCTGG,sensor-assay potency score (higher = more potent),PHF20,-1.15
TAAACTTTGAATTTCATCCAGC,sensor-assay potency score (higher = more potent),PHF19,0.174
TTGCTTAGAGCTGCTGACCCTC,sensor-assay potency score (higher = more potent),PHF19,-1.03
TTCTCAATGGAGTCCATCCTGT,sensor-assay potency score (higher = more potent),PHF20,-0.423
TTTTATAACTGTTCAGAGCGTT,sensor-assay potency score (higher = more potent),PHF19,0.145
TTGTCTGGAGTCGTCCGTGAAC,sensor-assay potency score (higher = more potent),PHF15,-1.11
TAGTTGGTGATAGATGACTTGA,sensor-assay potency score (higher = more potent),PHF19,-1.21
TAAACTTATGGTCTAGGTCGAC,sensor-assay potency score (higher = more potent),PHF20,-0.7
TAACATTGCAGCATCCGCAGGT,sensor-assay potency score (higher = more potent),PHF19,0.519
TTAACTTTCCTTCTTTATCAGG,sensor-assay potency score (higher = more potent),PHF20,-0.815
TACCATGATGTCCTCGTCCATG,sensor-assay potency score (higher = more potent),PHF23,-1.2
TGAATCTTTTTGAAGGTGCAGA,sensor-assay potency score (higher = more potent),PHF19,0.0337
TTTCTTCTTTTCTACACCCTGT,sensor-assay potency score (higher = more potent),PION,0.0243
TAGACTGAACTAAACTTGCAGC,sensor-assay potency score (higher = more potent),PION,-0.224
TCCATCTTGATGACCTTCCTGG,sensor-assay potency score (higher = more potent),PML,-0.889
TTGACAATTATGTAGGGTCTGC,sensor-assay potency score (higher = more potent),POLR3B,-0.266
TAAAGCATGATGACAATCTGGG,sensor-assay potency score (higher = more potent),PPIP5K1,0.285
TTCTTCATCCTTGCTATCTGCA,sensor-assay potency score (higher = more potent),PQLC1,-0.201
TAACGCTGAATGTTCCTCTTGA,sensor-assay potency score (higher = more potent),PRKAR1B,0.692
TTGGTGACTACTACTGCCTCAA,sensor-assay potency score (higher = more potent),PRPS1,-0.00628
TGTCCTTTTTATCTTGTCGGGC,sensor-assay potency score (higher = more potent),PRPS2,-0.556
TTGTCGTTAATTTCCCCGCAGC,sensor-assay potency score (higher = more potent),PRPS2,-0.905
TATTGGTGACTACTACTGCCTC,sensor-assay potency score (higher = more potent),PRPS1,-1.03
AAAATTGGAAACGCTGTAGTGT,sensor-assay potency score (higher = more potent),PRODH2,-0.189
TTCTCCTCCTGGACCATGCTGG,sensor-assay potency score (higher = more potent),PROM2,-0.874
TTCTGGAAATAGCTGGTCCAGA,sensor-assay potency score (higher = more potent),PRPS2,-1.31
TAAATTGTCATTGATTTCGCCA,sensor-assay potency score (higher = more potent),PRPS1,-0.0544
TTATCTTTCTTATCCTGCCGGG,sensor-assay potency score (higher = more potent),PRPS1,0.175
TAGGACATCTGAGGTCTCCAGC,sensor-assay potency score (higher = more potent),PROM2,-0.69
TAATATGATCTGCACCTGCTAC,sensor-assay potency score (higher = more potent),PRPS1,-0.935
TTGGGGGACATCAGAGACCAGG,sensor-assay potency score (higher = more potent),PROM2,-1.48
TACACTTTCACCAATTTCCACA,sensor-assay potency score (higher = more potent),PRPS1,-0.758
TTGTCATTGATTTCGCCACAAC,sensor-assay potency score (higher = more potent),PRPS1,-1.49
TATTTATTCTGGAAATAGCTGG,sensor-assay potency score (higher = more potent),PRPS2,-0.496
TTGTCCTTTTTATCTTGTCGGG,sensor-assay potency score (higher = more potent),PRPS2,-0.968
TGGTTGCTGAACTTCTTCGTGA,sensor-assay potency score (higher = more potent),PRPS2,-1.01
TTGACGGCAAAGATGATGCTGG,sensor-assay potency score (higher = more potent),PROM2,-0.136
TTTGCAACAAGCTTGGCTGAGA,sensor-assay potency score (higher = more potent),PRPS1,-0.163
TTGGCTAGGACATCTGAGGTCT,sensor-assay potency score (higher = more potent),PROM2,0.382
TTGCTTCCTCTTAAAATTGGAA,sensor-assay potency score (higher = more potent),PRODH2,-1.06
TTAAAATTGGAAACGCTGTAGT,sensor-assay potency score (higher = more potent),PRODH2,0.00998
TAACAGGTCCGGAGCATCCTGG,sensor-assay potency score (higher = more potent),PRODH2,-1.03
TAGCTTGTTGGTATACTGGTTG,sensor-assay potency score (higher = more potent),PROM2,-0.045
TGTAGGTCTCGTATCTCTGCAC,sensor-assay potency score (higher = more potent),PROM2,-0.146
TTGTGCTCTGTCTTCACTCGTC,sensor-assay potency score (higher = more potent),PROM2,0.345
ATGACCTGAATCTTGGTGCAGT,sensor-assay potency score (higher = more potent),PRPS2,-0.901
TTCAGCTCTTGCACCACGCTGG,sensor-assay potency score (higher = more potent),PROM2,-0.154
TTGAGCTGCAGGACTGTCCAGA,sensor-assay potency score (higher = more potent),PROM2,-0.114
TCACACAGGATCACACGGCTGT,sensor-assay potency score (higher = more potent),PROM2,0.353
TCACTCTCTTAGCTCCACCAGC,sensor-assay potency score (higher = more potent),PRPS1,-0.945
TGAAAATACGGTTCTCACGTTT,sensor-assay potency score (higher = more potent),PRODH2,0.0951
TGATAATATGATCTGCACCTGC,sensor-assay potency score (higher = more potent),PRPS1,-0.404
TATTTGGAGGTCTTGACGGCAA,sensor-assay potency score (higher = more potent),PROM2,-0.214
